The values below come from PubChem BioAssay (Tox21).

Results filed as inconclusive are left out. Where a call stands in place of a potency, no number is given. A number with no mark means an inactive call. Activity calls are given as the source filed them. Calls follow the shape of the dose curve; as a rule, active = well fitted cell-killing curve with a large enough effect in the repeat runs; inconclusive = weak or mixed curves, or effect the other way; inactive = flat fitted curve, though single readings scatter.
Potency is read from the fitted curve at half-maximal effect.

This experiment can be described thus: qHTS assay to identify small molecule agonists of the estrogen receptor beta (ER-beta) signaling pathway - cell viability counter screen (AID 1259380). Also: nearly all actives have a fitted effect of over 30% in size. To be noted: ER-beta-bla HEK293T viability, CellTiter-Glo luminescence, 16 h; series mostly up to 92.4 µM. The source says: National Center for Advancing Translational Sciences [NCATS]
NIH Chemical Genomics Center [NCGC]
U.S. Environmental Protection Agency [EPA]
National Institutes of Environmental Health Sciences [NIEHS]
National Toxicology Program [NTP]
U.S. Food and Drug Administration [FDA]
Estrogen receptor (ER), a nuclear hormone receptor, plays an important role in development, metabolic homeostasis and reproduction. Two subtypes of ER, ER-alpha and ER-beta, have similar expression patterns with some uniqueness in both types. Endocrine disrupting chemicals (EDCs) and their interactions with steroid hormone receptors like ER causes disruption of normal endocrine function. To identify the compounds that activate ER signaling, an ER beta-UAS-bla GripTite cell line (Life Technologies, Madison, WI, USA) containing a beta-lactamase reporter gene under the control of an UAS response element was used to screen Tox21 10K compound library. The cytotoxicity of the Tox21 compound library against the ER-beta-bla cell line was tested in parallel by measuring the cell viability using CellTiter-Glo assay in the same wells.
Tox21 Assay Protocol Summary:
ER-beta-UAS-bla HEK293T cells were dispensed at 2,000 cells/5 uL of assay medium containing 2% charcoal stripped FBS per well into black wall/clear-bottom 1536-well plates using a Multidrop Combi (ThermoFisher Scientific, Waltham, MA) dispenser. After the assay plates were incubated at a 37C and 5% CO2 for 6 hr, 23 nL of compounds dissolved in DMSO, positive controls or DMSO only was transferred to the assay plate by a Pintool station (Kalypsys, San Diego, CA). The plates were incubated at 37C and 5% CO2 for 16 hr. Then 1 uL of LiveBLAzerTM B/G FRET substrate was added using a BioRAPTR FRD (Flying Reagent Dispenser, Aurora Discovery, San Diego, CA) and then the plates were incubated at room temperature for 2 hours, and fluorescence intensity was measured by an Envision plate reader (PerkinElmer, Shelton, CT). For cell viability readout that measures cytotoxicity, 4 uL/well of CellTiter-Glo reagent was added into the assay plates using a FRD. After 30 min incubation at room temperature, the luminescence intensity in the plates was measured using a ViewLux (PerkinElmer) plate reader.
In the case of `CCCCCCCCCCCCCCBr`, the Potency result was “inactive”.

Regarding `C=CCCCCCCCCCCCCCC`, the activity change, negative = cytotoxicity is 1.12% [at 19 µM].

As for `CC(C)OCCO`, the Potency result is “inactive”.

As to `Cc1ccc2ccccc2n1`, the Potency entry is “inactive”.

Consider `CN(C)CCCN(C)C`, for which the activity change, negative = cytotoxicity is 5.46% [at 8.39 µM].

On to `CC/C=C\CCOC(=O)c1ccccc1`, for which the Potency result is “inactive”.

With `CCCCc1ccc(Cl)cc1`, the Potency entry is “inactive”.

For `CCCCCC(=O)CC`, the Potency result was “inactive”.

As to `COc1cc2nc(N3CCN(C(=O)C4CCCO4)CC3)nc(N)c2cc1OC` (stereo not given), the Potency result was “inactive”.

Consider `Cc1ccccc1OCC(=O)O`, for which the Potency entry was “inactive”.

Turning to `O=C(OOC(=O)c1ccccc1)c1ccccc1`, the Potency entry is “inactive”.

As for `CCC(C)SSC(C)CC` (stereo not given), the Potency result was “inactive”.

Take `CC(C)(C)C(=O)CC(=O)C(C)(C)C`: the Potency entry was “inactive”.

`O=C(O)CCCCCCCCCC(=O)O`: the Potency result is “inactive”.

On to `CC(C)(C)c1ccc(N)cc1`, for which the Potency result was “inactive”.

In the case of `CCCCC(CC)COC(=O)CC#N` (stereo not given), the Potency entry is “inactive”.

For `O=C(O)/C=C(\CC(=O)O)C(=O)O`, the Potency entry was “inactive”.

As to `C/C=C(\C)C(=O)OC/C=C(\C)CCC=C(C)C`, the Potency result is “inactive”.

Regarding `CC(C)OC(=O)C(C(=O)OC(C)C)=C1SC=CS1`, the Potency was 18.8 µM (active).

Consider `O=C(O)Cc1c(Cl)ccc(Cl)c1Cl`, for which the Potency result is “inactive”.

`C/C=C/C(=O)CCCC`: the Potency result was “inactive”.

Consider `O=c1c(O)c(O)c1=O`, for which the Potency result was “inactive”.

For `O=C(O)Cc1ccccc1Oc1ccc(Cl)cc1Cl`, the Potency entry was “inactive”.

In the case of `CC(=O)OC1CCC(C(C)(C)C)CC1` (stereo not given), the Potency entry was “inactive”.

For the compound `CCc1ccc(CC)cc1`, the Potency entry was “inactive”.

For `CN(C)CCC[C@@]1(c2ccc(F)cc2)OCc2cc(C#N)ccc21`, the Potency was 2.98 µM (active).

As for `CCOC(=O)[C@H](CCc1ccccc1)N[C@H]1CS[C@H](c2cccs2)CN(CC(=O)O)C1=O`, the Potency entry is “inactive”.

Take `O=C(O)COc1ccc2ccccc2c1`: the Potency entry is “inactive”.

For `CCCCCCCCCCCCCCCC(=O)OC`, the activity change, negative = cytotoxicity was 4.05% [at 19 µM].

In the case of `Clc1cc(Cl)c(Cl)c(Cl)c1Cl`, the Potency result was “inactive”.

As for `CC(C)(C)C(=O)CCc1ccc(Cl)cc1`, the Potency entry is “inactive”.

On to `CNC(C)=O`, for which the Potency result was “inactive”.

Take `C=CC(=O)CC`: the Potency entry is “inactive”.

On to `O=S(=O)(O)c1ccc(Cl)cc1`, for which the Potency entry is “inactive”.

For `CC(=O)c1ccc(O)c(C(N)=O)c1`, the Potency entry is “inactive”.

On to `CCCCCCCCC1CO1` (stereo not given), for which the Potency result was “inactive”.

On to `CC12CCCC=C1C(=O)OC2=O` (stereo not given), for which the Potency result is “inactive”.

On to `O=P(O)(O)C(O)(Cc1cccnc1)P(=O)(O)O`, for which the Potency entry is “inactive”.

Regarding `Cc1cccc(N)n1`, the Potency entry was “inactive”.

`CCCCN=C(N)N=C(N)N`: the Potency result was “inactive”.
